Some of the results follow. Activity calls are given as the source filed them.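 The calls were made as follows, unless noted: active = mean inhibition above about 50% in the one-dose retest (limit read from the data); inactive = the rest.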
Assays:
[1] = target: Sentrin-specific protease 8 (Homo sapiens) (UniProt Q96LD8); assay: human SENP8 peptidase blockers, hit retest – biochemical, luminescence, single concentration, confirmation (AID 488912;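 active = mean inhibition across replicates above about 50%, limit read from the data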); settings: Recombinant SENP8, Z-RLRGG-aminoluciferin luminescence, 60 min; at 12.5 µM; stronger effect = higher value
Sequence of Sentrin-specific protease 8 (Homo sapiens) (Q96LD8 whole entry, looked up, the tested form may be a part): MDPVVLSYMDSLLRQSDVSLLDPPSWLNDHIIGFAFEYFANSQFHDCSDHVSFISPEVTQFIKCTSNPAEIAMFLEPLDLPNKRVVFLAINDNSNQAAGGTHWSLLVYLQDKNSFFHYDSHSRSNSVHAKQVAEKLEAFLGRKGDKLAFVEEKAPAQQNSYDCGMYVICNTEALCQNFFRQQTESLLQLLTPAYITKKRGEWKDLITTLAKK

[2] = target: Sentrin-specific protease 6 (Homo sapiens) (UniProt Q9GZR1); assay: inhibition of human SENP6 catalytic domain – biochemical, luminescence, single concentration, confirmation (AID 488915); settings: recombinant SENP6, Z-RLRGG-aminoluciferin luminescence; at 12.5 µM; stronger effect = higher value
Sequence of Sentrin-specific protease 6 (Homo sapiens) (Q9GZR1 628-1112 limits assumed): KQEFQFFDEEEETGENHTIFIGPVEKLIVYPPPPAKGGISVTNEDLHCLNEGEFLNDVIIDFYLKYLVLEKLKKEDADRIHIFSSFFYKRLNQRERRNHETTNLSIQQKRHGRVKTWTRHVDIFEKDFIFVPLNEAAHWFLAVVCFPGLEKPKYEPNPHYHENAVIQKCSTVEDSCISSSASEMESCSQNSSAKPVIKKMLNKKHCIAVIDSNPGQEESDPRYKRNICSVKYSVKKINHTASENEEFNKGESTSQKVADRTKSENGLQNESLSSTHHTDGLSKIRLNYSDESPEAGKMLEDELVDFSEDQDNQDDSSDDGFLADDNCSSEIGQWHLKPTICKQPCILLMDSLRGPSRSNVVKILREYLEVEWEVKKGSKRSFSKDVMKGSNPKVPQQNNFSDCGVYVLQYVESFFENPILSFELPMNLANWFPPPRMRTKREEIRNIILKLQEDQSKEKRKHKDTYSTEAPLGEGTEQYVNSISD

[3] = target: Sentrin-specific protease 7 (Homo sapiens) (UniProt Q9BQF6); assay: human SENP7 peptidase blockers, hit retest – biochemical, luminescence, single concentration, confirmation (AID 488917); settings: recombinant SENP7, Z-RLRGG-aminoluciferin luminescence, 40 min; at 12.5 µM; stronger effect = higher value
Sequence of Sentrin-specific protease 7 (Homo sapiens) (Q9BQF6 706-1050 limits assumed): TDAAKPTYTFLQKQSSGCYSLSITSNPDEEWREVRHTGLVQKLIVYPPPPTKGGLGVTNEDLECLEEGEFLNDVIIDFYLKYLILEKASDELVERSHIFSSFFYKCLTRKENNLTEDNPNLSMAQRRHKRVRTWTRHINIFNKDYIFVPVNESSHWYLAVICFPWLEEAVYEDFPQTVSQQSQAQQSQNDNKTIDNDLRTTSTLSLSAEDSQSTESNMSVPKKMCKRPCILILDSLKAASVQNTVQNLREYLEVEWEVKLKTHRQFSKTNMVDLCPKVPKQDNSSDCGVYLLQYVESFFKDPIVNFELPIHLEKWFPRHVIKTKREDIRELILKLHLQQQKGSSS

[4] = target: Caspase-3 (Homo sapiens) (UniProt P42574); assay: human caspase-3 activity blockade, out-of-family – biochemical, single concentration, selectivity assay for SENP inhibitor project, confirmation (AID 488918;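 active = mean inhibition above about 50%, limit read from the data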;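 also: plate controls were enzyme with DMSO for no effect and wells without caspase-3 for full effect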); settings: purified caspase-3, Z-DEVD-aminoluciferin luminescence, 60 min; at 12.5 µM; stronger effect = higher value
Sequence of Caspase-3 (Homo sapiens) (P42574 28-227 limits assumed): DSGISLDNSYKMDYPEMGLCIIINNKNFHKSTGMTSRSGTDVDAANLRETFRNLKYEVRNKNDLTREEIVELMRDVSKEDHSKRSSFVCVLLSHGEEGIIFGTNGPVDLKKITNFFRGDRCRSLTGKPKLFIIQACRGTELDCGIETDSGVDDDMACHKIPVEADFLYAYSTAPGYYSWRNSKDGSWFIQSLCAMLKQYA

[5] = Ultra-Glo luciferase signal interference – biochemical, single concentration, SENP8 reaction pre-completed, artefact control for SENP inhibitor project, confirmation (AID 488919;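 active = mean inhibition above about 50% when retested at one dose, limit read from the data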;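 also: plate controls were DMSO wells with completed reaction for no effect and substrate without enzyme for full effect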); settings: Pre-incubated SENP8/Z-RLRGG-aminoluciferin, luciferase luminescence interference; at 12.5 µM; stronger effect = higher value
[6] = apoptosome-driven caspase-3 activation blockers – biochemical, fluorescence, DEVD-Rh110, 20 µM, confirmation (AID 504614;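 active = mean inhibition of at least 40% at 20 µM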;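 also: plate controls were DMSO wells for no effect and DEVD-CHO caspase inhibitor control wells for full effect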); settings: reconstituted apoptosome, caspase-3 DEVD-Rh110 fluorescence; at 20 µM; stronger effect = higher value
[7] = detection-step artefacts after completed caspase reaction – biochemical, fluorescence, Rh110, 20 µM, artefact control for Apaf-1 inhibitor project, confirmation (AID 504615;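 active = signal rise of 40% or more at 20 µM, treated as a fluorescence artifact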); settings: quenched caspase reaction, at 20 µM, stronger effect = higher value
[8] = target: Protein Mdm4 (Homo sapiens) + E3 ubiquitin-protein ligase Mdm2 (Homo sapiens) (UniProt O15151+Q00987); assay: human Mdm2/MdmX binding disruption – cell-based, luminescence, single concentration, set 2, confirmation (AID 504601;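 active = mean inhibition of the luminescence signal across two replicates at or above 26 percent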); settings: SaOS-2 split-luciferase Mdm2/MdmX complementation, at 8 µM, stronger effect = higher value
Sequence of Protein Mdm4 (Homo sapiens) + E3 ubiquitin-protein ligase Mdm2 (Homo sapiens) (O15151 whole entry, looked up): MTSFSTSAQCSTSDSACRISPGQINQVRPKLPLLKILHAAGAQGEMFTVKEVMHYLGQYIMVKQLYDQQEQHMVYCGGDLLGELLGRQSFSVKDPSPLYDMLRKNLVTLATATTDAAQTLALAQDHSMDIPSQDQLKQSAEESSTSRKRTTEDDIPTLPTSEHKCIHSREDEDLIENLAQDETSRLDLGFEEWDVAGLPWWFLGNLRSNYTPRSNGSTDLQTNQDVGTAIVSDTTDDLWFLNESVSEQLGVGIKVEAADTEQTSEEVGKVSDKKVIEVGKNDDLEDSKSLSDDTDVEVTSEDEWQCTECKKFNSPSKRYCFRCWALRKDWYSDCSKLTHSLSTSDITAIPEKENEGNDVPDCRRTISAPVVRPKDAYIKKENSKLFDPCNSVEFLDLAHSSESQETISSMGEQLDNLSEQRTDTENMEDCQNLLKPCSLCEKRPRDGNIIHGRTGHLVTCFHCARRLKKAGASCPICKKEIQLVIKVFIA
Sequence of Protein Mdm4 (Homo sapiens) + E3 ubiquitin-protein ligase Mdm2 (Homo sapiens) (Q00987 whole entry, looked up): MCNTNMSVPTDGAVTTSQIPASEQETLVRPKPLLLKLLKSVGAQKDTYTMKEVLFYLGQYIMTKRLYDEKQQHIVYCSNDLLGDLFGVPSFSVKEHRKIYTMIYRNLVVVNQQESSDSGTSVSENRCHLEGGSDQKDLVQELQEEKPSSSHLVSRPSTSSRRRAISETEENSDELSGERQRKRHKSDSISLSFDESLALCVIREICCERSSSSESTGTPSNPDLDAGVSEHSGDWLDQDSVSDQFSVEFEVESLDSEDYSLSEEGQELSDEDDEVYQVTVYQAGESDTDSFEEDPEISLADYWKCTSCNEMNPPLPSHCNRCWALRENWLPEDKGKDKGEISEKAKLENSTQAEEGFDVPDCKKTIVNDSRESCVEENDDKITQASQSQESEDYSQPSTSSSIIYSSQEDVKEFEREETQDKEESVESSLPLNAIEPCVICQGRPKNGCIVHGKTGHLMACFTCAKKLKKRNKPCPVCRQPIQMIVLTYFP

[9] = NF-kB reporter suppression in CF airway cells – cell-based, GFP fluorescence, single concentration, confirmation (AID 602472; in the data active = inhibition above about 40%;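 also: stimulus PAF is a Pseudomonas aeruginosa filtrate and not platelet activating factor; plate controls were DMSO wells with stimulus for no effect and unstimulated DMSO wells for full effect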); settings: KKLEB CF airway cells, PAF-induced NF-kB-GFP fluorescence, overnight; at 5 µM; stronger effect = higher value
[10] = NFkB reporter suppression in cystic fibrosis bronchial cells – cell-based, uHTS hits, panel, cytotoxicity readout, dose response (AID 624344); settings: CF bronchial epithelial cells, PAF-induced NFkB reporter inhibition, with PAF, run 1; at 79 µM (top of the series) unless noted
[11] = as above; settings: CF bronchial epithelial cells, PAF-induced NFkB reporter inhibition, with PAF, run 2; at 79 µM (top of the series) unless noted
[12] = target: Carboxy-terminal domain RNA polymerase II polypeptide A small phosphatase 1 (Homo sapiens) (UniProt Q9GZU7); assay: SCP1 melting temperature change from compounds – biophysical, differential scanning fluorimetry, orthogonal assay for Scp-1 inhibitor project, confirmation (AID 540329;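 active = substances whose mean melting-temperature shift, as a percentage of the reference inhibitor's shift, reaches about 5.3%, limit read from the data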;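 also: 0% = Tm of DMSO wells and 100% = Tm with sodium orthovanadate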); settings: Recombinant SCP1, Sypro Orange thermal shift Tm; at 40 µM; stronger effect = higher value
Sequence of Carboxy-terminal domain RNA polymerase II polypeptide A small phosphatase 1 (Homo sapiens) (Q9GZU7 76-261 limits assumed): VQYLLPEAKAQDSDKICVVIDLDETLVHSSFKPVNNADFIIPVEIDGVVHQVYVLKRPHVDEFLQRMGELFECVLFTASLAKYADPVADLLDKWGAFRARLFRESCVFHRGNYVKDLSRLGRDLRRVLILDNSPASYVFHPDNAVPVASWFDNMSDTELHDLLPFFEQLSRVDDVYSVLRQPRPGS

[13] = target: COP9 signalosome complex subunit 5 (Homo sapiens) (UniProt Q92905); assay: blockers of CSN-driven cullin deneddylation – biochemical, fluorescence polarization, single concentration, SCF-Nedd8OG substrate, confirmation (AID 720654; in the data active = inhibition above about 50%;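 also: 0% = DMSO with enzyme and 100% = no enzyme wells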); settings: Csn5 deneddylation of SCF-Nedd8OG, 90 min, at 16.6 µM, stronger effect = higher value
Sequence of COP9 signalosome complex subunit 5 (Homo sapiens) (Q92905 whole entry, looked up, one chain of several): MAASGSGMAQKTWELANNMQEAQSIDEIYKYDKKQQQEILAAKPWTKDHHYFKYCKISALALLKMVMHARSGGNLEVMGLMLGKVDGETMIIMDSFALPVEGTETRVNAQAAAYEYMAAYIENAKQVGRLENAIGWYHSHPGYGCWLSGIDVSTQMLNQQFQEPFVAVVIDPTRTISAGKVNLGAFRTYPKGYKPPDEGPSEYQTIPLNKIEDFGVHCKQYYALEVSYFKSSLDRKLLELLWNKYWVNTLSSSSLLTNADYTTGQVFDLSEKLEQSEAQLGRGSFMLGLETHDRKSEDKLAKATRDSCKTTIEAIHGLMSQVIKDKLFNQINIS

[14] = target: 72 kDa type IV collagenase (Homo sapiens) (UniProt P08253); assay: human MMP-2 inhibitors, single-point check – biochemical, fluorescence, single concentration, counter-screen for CSN deneddylation inhibitor project, confirmation (AID 720655;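 active = corrected plate-normalized z-score of 5 or more, or -5 or less, or inhibition of 15% or more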;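 also: plate controls were DMSO wells with enzyme for no effect and buffer wells lacking MMP-2 for full effect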); settings: recombinant MMP-2, FRET substrate fluorescence, 60 min; at 16.6 µM
Sequence of 72 kDa type IV collagenase (Homo sapiens) (P08253 whole entry, looked up): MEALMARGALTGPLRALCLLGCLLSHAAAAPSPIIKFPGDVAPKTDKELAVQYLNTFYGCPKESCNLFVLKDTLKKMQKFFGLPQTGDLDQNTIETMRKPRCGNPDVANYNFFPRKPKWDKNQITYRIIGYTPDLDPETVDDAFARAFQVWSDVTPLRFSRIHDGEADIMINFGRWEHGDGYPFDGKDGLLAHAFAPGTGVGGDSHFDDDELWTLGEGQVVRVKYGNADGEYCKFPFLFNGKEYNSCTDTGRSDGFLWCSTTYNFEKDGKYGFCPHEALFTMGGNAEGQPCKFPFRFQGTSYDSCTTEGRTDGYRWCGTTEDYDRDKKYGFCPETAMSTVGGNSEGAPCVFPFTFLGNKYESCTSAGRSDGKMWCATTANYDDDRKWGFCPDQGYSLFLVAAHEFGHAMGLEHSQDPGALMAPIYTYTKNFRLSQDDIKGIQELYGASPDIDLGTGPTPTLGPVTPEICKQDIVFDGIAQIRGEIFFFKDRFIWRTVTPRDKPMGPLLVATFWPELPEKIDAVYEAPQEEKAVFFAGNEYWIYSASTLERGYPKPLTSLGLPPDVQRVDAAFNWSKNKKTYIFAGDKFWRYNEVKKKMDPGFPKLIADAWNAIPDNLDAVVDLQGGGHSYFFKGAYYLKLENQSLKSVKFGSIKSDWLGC

[15] = target: Prothrombin (Bos taurus) (UniProt P00735); assay: thrombin cleavage blockers, FP readout – biochemical, fluorescence polarization, single concentration, counter-screen for CSN deneddylation inhibitor project, confirmation (AID 720656;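 active = inhibition at or above a set limit, with a fluorescence interference ratio between 0.5 and a set maximum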); settings: bovine thrombin cleavage of Ub4-pepOG, at 16.6 µM, stronger effect = higher value
[16] = target: Tumor necrosis factor receptor superfamily member 10B (Homo sapiens) (UniProt O14763); assay: viability loss of caspase-8 NB7 cells with TRAIL – with/without TRAIL, luminescence panel, confirmation (AID 651596; in the data active = activity above about 50%); settings: NB7 neuroblastoma + caspase-8, TRAIL sensitization, NB7 Caspase-8, with TRAIL, mean of runs, at 10 µM, stronger effect = higher value
Sequence of Tumor necrosis factor receptor superfamily member 10B (Homo sapiens) (O14763 whole entry, looked up): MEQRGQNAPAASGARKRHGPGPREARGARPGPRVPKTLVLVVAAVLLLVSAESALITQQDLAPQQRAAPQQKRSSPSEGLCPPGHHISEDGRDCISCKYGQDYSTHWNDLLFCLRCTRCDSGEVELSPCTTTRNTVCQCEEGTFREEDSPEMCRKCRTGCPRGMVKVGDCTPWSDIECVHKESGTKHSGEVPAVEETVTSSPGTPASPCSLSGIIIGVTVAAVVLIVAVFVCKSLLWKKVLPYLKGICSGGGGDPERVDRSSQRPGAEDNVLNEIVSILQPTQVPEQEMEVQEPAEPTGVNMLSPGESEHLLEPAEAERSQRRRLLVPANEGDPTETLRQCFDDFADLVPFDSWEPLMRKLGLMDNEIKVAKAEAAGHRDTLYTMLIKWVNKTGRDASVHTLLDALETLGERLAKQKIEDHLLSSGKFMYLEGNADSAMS

[17] = as above; settings: NB7 neuroblastoma + caspase-8, without TRAIL, NB7 Caspase-8, without TRAIL, mean of runs, at 10 µM
[18] = Brca1-Bard1 BiLC signal decrease – luminescence, single concentration, counter-screen for Mdm2/MdmX interaction inhibitor project, confirmation (AID 504668; call rule not given here); settings: Brca1/Bard1 bimolecular luciferase complementation counterscreen, at 8 µM, stronger effect = higher value
[19] = inhibition of PEG-3 promoter luciferase signal – cell-based, HeLa, luciferase reporter, single concentration, confirmation (AID 602417;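 active = at 20 µM dose, 40% or more inhibition averaged across four replicates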); settings: HeLa PEG-Prom luciferase reporter, luminescence, overnight; at 20 µM; stronger effect = higher value
[20] = HIF-2a driven luciferase blockers, single dose – luminescence, 786-0 RCC cells, confirmation (AID 651580;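 active = mean inhibition across four replicates of at least 40 percent at the single tested concentration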); settings: HIF-2a luciferase reporter luminescence, overnight, at 18.8 µM, stronger effect = higher value
[21] = HIF-1a luciferase reporter signal reduction – MiaPaCa-2 cells, single concentration, counter-screen for HIF-2a inhibitor project, confirmation (AID 651589;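 active = mean inhibition of the reporter signal across four replicates at the single tested dose of 50% or more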); settings: MiaPaCa-2 HIF-1a luciferase reporter, desferoxamine, overnight; at 18.8 µM; stronger effect = higher value
[22] = target: PEG-3 (UniProt Q6IN02); assay: inhibition of PEG-3 promoter-driven reporter – cell-based, HeLa, luciferase, CREF/GAPDH counter-screen panel, dose response (AID 624167); settings: CREF/GAPDH counter-screens; HeLa PEG-Prom luciferase reporter, overnight, run 1, dose range 1, at 100 µM (top of the series) unless noted
Sequence of PEG-3 (Q6IN02 whole entry, looked up): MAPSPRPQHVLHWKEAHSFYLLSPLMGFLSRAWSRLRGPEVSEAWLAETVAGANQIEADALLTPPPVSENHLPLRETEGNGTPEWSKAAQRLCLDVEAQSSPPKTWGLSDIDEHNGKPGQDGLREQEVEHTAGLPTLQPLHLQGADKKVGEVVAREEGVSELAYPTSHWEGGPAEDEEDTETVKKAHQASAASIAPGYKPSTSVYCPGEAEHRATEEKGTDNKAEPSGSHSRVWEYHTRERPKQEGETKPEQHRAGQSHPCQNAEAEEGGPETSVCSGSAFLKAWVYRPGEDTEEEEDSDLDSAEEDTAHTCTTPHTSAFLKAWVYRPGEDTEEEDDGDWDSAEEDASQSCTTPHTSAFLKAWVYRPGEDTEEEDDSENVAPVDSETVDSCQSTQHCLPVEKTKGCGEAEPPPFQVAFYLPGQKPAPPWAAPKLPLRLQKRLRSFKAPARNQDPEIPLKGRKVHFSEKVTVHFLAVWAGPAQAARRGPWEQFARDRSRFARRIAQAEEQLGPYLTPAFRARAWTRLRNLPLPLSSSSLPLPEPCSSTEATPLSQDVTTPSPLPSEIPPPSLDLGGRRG

[23] = target: PEG-3 (UniProt Q6IN02); assay: as above; settings: CREF/GAPDH counter-screens; HeLa PEG-Prom luciferase reporter, overnight, run 2, dose range 1, at 100 µM (top of the series) unless noted
[24] = tested on: Rat fibroblasts (CREF); assay: as above; settings: CREF/GAPDH counter-screens; run 1, dose range 1, at 100 µM (top of the series)
[25] = tested on: Rat fibroblasts (CREF); assay: as above; settings: CREF/GAPDH counter-screens; run 2, dose range 1, at 100 µM (top of the series)
[26] = fluorescence interference of Apaf-1 inhibitor hits, dose response, artefact control for Apaf-1 inhibitor project (AID 588538; call rule not given here); settings: fluorescence interference counterscreen, Apaf-1 assay format

Structure (SMILES): CCSc1nnc(NC(=O)c2ccc(C)cc2)s1
- inhibition [1]: 33.7% (inactive)
- inhibition [2]: 23.5% (inactive)
- inhibition [3]: 51.1% (active)
- inhibition [4]: 27.1% (inactive)
- inhibition [5]: 2% (inactive)

Structure (SMILES): Cc1[nH][nH]c(=O)c1C(c1ccc(-c2ccc(Cl)cc2)o1)c1c(C)[nH][nH]c1=O
- inhibition [1]: -6.8% (inactive)
- inhibition [2]: 16% (inactive)
- inhibition [3]: 2.9% (inactive)
- inhibition [4]: 7.2% (inactive)
- inhibition [5]: 1.7% (inactive)
- inhibition [6]: 18% (inactive)
- activation (fluorescence interference) [7]: -1.73% (inactive)

Structure (SMILES): CC(=O)Oc1ccc2c(c1)C(=O)c1ccccc1C2=O
- inhibition [1]: 38.1% (inactive)
- inhibition [2]: 43.9% (inactive)
- inhibition [3]: 67.4% (active)
- inhibition [4]: 57.6% (active)
- inhibition [5]: 25.6% (inactive)

Structure (SMILES): O=C(Cn1ccc([N+](=O)[O-])n1)NCc1cccs1
- inhibition [1]: -12.3% (inactive)
- inhibition [2]: -5.9% (inactive)
- inhibition [3]: -4.5% (inactive)
- inhibition [4]: -1.1% (inactive)
- inhibition [5]: -8.7% (inactive)

Structure (SMILES): O=C(Nc1ccccc1)c1ccc(NC(=O)c2cccs2)cc1
- inhibition [1]: -8.2% (inactive)
- inhibition [2]: -4.8% (inactive)
- inhibition [3]: 0.7% (inactive)
- inhibition [4]: 38.2% (inactive)
- inhibition [5]: -1.7% (inactive)

Structure (SMILES): CCOC(=O)c1c(-c2cccc(C)c2)csc1NC(=O)c1c(-c2ccccc2)noc1C
- inhibition [8]: 101% (active)

Structure (SMILES): O=C(Nc1nnc(S(=O)(=O)N2CCCCCC2)s1)c1cccc(Br)c1
- inhibition [1]: 42.1% (inactive)
- inhibition [2]: 31.9% (inactive)
- inhibition [3]: 21.7% (inactive)
- inhibition [4]: 28.6% (inactive)
- inhibition [5]: 29.4% (inactive)
- inhibition [9]: 77.4% (active)
- inhibition [10]: 83%
- inhibition [11]: 68.3%

Structure (SMILES): CC(=O)c1ccc(S(=O)(=O)N2CCN(C(=O)/C=C/c3ccc4ccccc4n3)CC2)cc1
- inhibition [8]: 85.2% (active)

Structure (SMILES): CSc1ccc(/C=N/NC(=O)c2cccc(Cl)c2)cc1
- inhibition [1]: 36.6% (inactive)
- inhibition [2]: 96.5% (active)
- inhibition [3]: 44.1% (inactive)
- inhibition [4]: 93.6% (active)
- inhibition [5]: 40.2% (inactive)
- thermal shift relative to vanadate control [12]: 9.78% (active)

Structure (SMILES): COc1ccc(C(=O)NC2CCCc3c2cnn3-c2cccc(C)c2C)c(OC)n1 (configuration not stated)
- inhibition [8]: 102% (active)

Structure (SMILES): O=C(/C=C/Sc1ncn[nH]1)c1ccc(Cl)cc1
- inhibition [8]: 103% (active)

Structure (SMILES): COc1cc(/C=C(\C#N)c2nc3ccccc3[nH]2)ccc1O
- inhibition [1]: 95.1% (active)
- inhibition [2]: 95.1% (active)
- inhibition [3]: 101% (active)
- inhibition [4]: 93.4% (active)
- inhibition [5]: 66.5% (active)
- inhibition [13]: 78.1% (active)
- inhibition [14]: -18.3% (inactive)
- inhibition [15]: 62.2% (active)

Structure (SMILES): O=C(Nc1ccn(Cc2ccccc2)n1)c1n[nH]c([N+](=O)[O-])c1Cl
- inhibition [1]: 96.4% (active)
- inhibition [2]: 97.3% (active)
- inhibition [3]: 102% (active)
- inhibition [4]: 96.2% (active)
- inhibition [5]: 96.7% (active)
- activity [16]: 64.8%
- activity [17]: 63%

Structure (SMILES): O=C(CSC(=S)N1CCOCC1)c1ccccc1
- inhibition [1]: 79.2% (active)
- inhibition [2]: 77.6% (active)
- inhibition [3]: 94.1% (active)
- inhibition [4]: 88.1% (active)
- inhibition [5]: 77% (active)
- activity [16]: 46.8%
- activity [17]: 55.2%

Structure (SMILES): CN(c1ccc2nc3ccccc3c(=O)n2n1)C1CCCCC1
- inhibition [1]: 94.2% (active)
- inhibition [2]: 94.5% (active)
- inhibition [3]: 101% (active)
- inhibition [4]: 96.3% (active)
- inhibition [5]: 77.2% (active)
- inhibition [18]: 27.7% (active)
- inhibition [19]: 78.8% (active)
- inhibition [20]: 91.2% (active)
- inhibition [21]: 97.8% (active)
- inhibition [22]: 98.5%
- inhibition [23]: 86.2%
- inhibition [24]: 98.4%
- inhibition [25]: 98.9%

Structure (SMILES): CC(=C/c1ccccc1)/C=N/NC(=O)c1cc(C)oc1C
- inhibition [1]: 14.3% (inactive)
- inhibition [2]: 46.8% (inactive)
- inhibition [3]: 23.5% (inactive)
- inhibition [4]: 86.4% (active)
- inhibition [5]: -2.7% (inactive)
- activity [16]: 58.5%
- activity [17]: 63.6%

Structure (SMILES): CC[C@]1(C(=O)OC)[C@H]2C(=O)N(Cc3ccccc3)C(=O)[C@H]2[C@H]2CN=C(SCc3ccc(Cl)cc3)N21
- inhibition [8]: 103% (active)

Structure (SMILES): O=C(CCCN1C(=O)/C(=C/c2ccccc2)SC1=S)Nc1ccc(O)cc1
- inhibition [8]: 80.2% (active)

Structure (SMILES): O=c1c2cc(-c3ccccc3)sc2nc2n1N=C(c1cccs1)CS2
- inhibition [1]: 11.6% (inactive)
- inhibition [2]: 3.2% (inactive)
- inhibition [3]: -0.5% (inactive)
- inhibition [4]: 8.2% (inactive)
- inhibition [5]: 3.2% (inactive)
- thermal shift relative to vanadate control [12]: 11.4% (active)
- activity [16]: 63.5%
- activity [17]: 57.9%

Structure (SMILES): C(=N\Nc1ccc2ccccc2n1)/c1ccc2c(c1)OCO2
- inhibition [1]: 97.7% (active)
- inhibition [2]: 98.3% (active)
- inhibition [3]: 102% (active)
- inhibition [4]: 93.2% (active)
- inhibition [5]: 71.3% (active)
- activity [16]: 51.5%
- activity [17]: 31.6%

Structure (SMILES): Clc1ccc(C2=CSC3=Nc4cccc5cccc(c45)N23)cc1
- inhibition [1]: 1.7% (inactive)
- inhibition [2]: 55.9% (active)
- inhibition [3]: 7.2% (inactive)
- inhibition [4]: -5.7% (inactive)
- inhibition [5]: -2.1% (inactive)
- inhibition [6]: 62.8% (active)
- activation (fluorescence interference) [7]: -1.7% (inactive)
- IC50 [26]: > 100 µM (inactive)

Structure (SMILES): CC[C@]1(C(=O)OC)[C@H]2C(=O)N(Cc3ccccc3)C(=O)[C@H]2[C@H]2CN=C(SCc3ccc(C#N)cc3)N21
- inhibition [8]: 102% (active)

Structure (SMILES): COc1ccc(-c2cn3ccsc3n2)cc1
- inhibition [1]: 55.5% (active)
- inhibition [2]: 51.2% (active)
- inhibition [3]: 81.3% (active)
- inhibition [4]: 74.4% (active)
- inhibition [5]: 56.3% (active)
- activity [16]: 64.2%
- activity [17]: 54.6%

Structure (SMILES): Cn1c(NC(=O)c2ccccc2)nc2ccccc21
- inhibition [1]: 55.5% (active)
- inhibition [2]: 61.6% (active)
- inhibition [3]: 89.8% (active)
- inhibition [4]: 83.7% (active)
- inhibition [5]: 65.2% (active)
- activity [16]: 50.4%
- activity [17]: 61.1%

— PubChem BioAssay
